For 37 molecules, cytotoxicity call results are on record in the antibiotic and cytotoxicity screens of Wong et al. (2023).

SMILES strings stand for the structures. In all, about 39,000 compounds went through this assay and about 3,300 (8.5%) were called active. Shown is part of a subset that was picked to be rich in actives.

The test has as its system HepG2. In words: cytotoxicity call (relative viability < 0.9). Particulars: 10 µM.
As for `C[C@@H]1CCCCO[C@@H](CN(C)Cc2ccc3c(c2)OCO3)[C@H](C)CN([C@H](C)CO)C(=O)c2cc(NC(=O)CCC(F)(F)F)ccc2O1`, the cytotoxicity call is “inactive”.
With `C[C@@H]1CCCCO[C@H](CN(C)CC2CC2)[C@@H](C)CN([C@H](C)CO)C(=O)c2cc(NC(=O)Nc3ccc(F)cc3)ccc2O1` the entry was “inactive”; with `C[C@H]1CCCCO[C@@H](CN(C)S(=O)(=O)c2ccccc2)[C@@H](C)CN([C@@H](C)CO)C(=O)c2cc(NC(=O)Nc3ccccc3)ccc2O1`, “inactive”.
With `CC(C)NC(=O)Nc1ccc2c(c1)C(=O)N([C@H](C)CO)C[C@H](C)[C@@H](CN(C)C(=O)Nc1cccc3ccccc13)OCCCC[C@H](C)O2` the entry was “inactive”; with `C[C@@H]1CN([C@@H](C)CO)C(=O)Cc2cc(NS(=O)(=O)c3cccs3)ccc2O[C@@H]1CN(C)S(=O)(=O)c1cn(C)cn1`, “inactive”; with `CC(C)NC(=O)Nc1ccc2c(c1)CC(=O)N([C@@H](C)CO)C[C@@H](C)[C@H](CN(C)S(=O)(=O)c1cn(C)cn1)O2`, “inactive”.
With `C[C@@H]1CCCCO[C@@H](CN(C)Cc2ccncc2)[C@@H](C)CN([C@@H](C)CO)C(=O)c2cc(NC(=O)Cc3ccccc3)ccc2O1` the entry was “inactive”; with `Cn1ccc(C(=O)N2CCC3(CCOC[C@@H]3NS(C)(=O)=O)CC2)n1`, “inactive”; with `CN1CCN(C(=O)C[C@H]2CC[C@H]3[C@@H](COC[C@@H](O)CN3C(=O)C3CCCC3)O2)CC1`, “inactive”.
As to `COc1cccc([C@@H](NC(=O)C2CCN(Cc3ccc(Oc4ccccc4)cc3)CC2)c2ccccn2)c1`, the cytotoxicity call was “inactive”.
As to `CC[C@H](C(=O)N1CCCC[C@H]1C(=O)O[C@H](CCc1ccc(OC)c(OC)c1)c1cccc(OCC(=O)NCCNC(=O)COc2cccc([C@@H](CCc3ccc(OC)c(OC)c3)OC(=O)[C@@H]3CCCCN3C(=O)[C@@H](CC)c3cc(OC)c(OC)c(OC)c3)c2)c1)c1cc(OC)c(OC)c(OC)c1`, the cytotoxicity call is “inactive”.
With `CN(C)CCCNC(=O)C[C@H]1CC[C@H]2[C@@H](COC[C@@H](O)CN2S(=O)(=O)c2ccccc2)O1` the entry was “inactive”; with `CN1C(=O)c2cc(NC(=O)C3CCOCC3)ccc2OC[C@@H]2O[C@@H](CC(=O)NCCc3ccncc3)CC[C@@H]21`, “inactive”.
With `C[C@H]1CN([C@@H](C)CO)C(=O)c2cccc(NC(=O)C3CCOCC3)c2O[C@H]1CN(C)C(=O)NC1CCCCC1` the entry was “inactive”.
With `CCCCCCNC(=O)n1cc(F)c(=O)[nH]c1=O` the entry was “active”.
Regarding `C[C@H](CO)N1C[C@H](C)[C@H](CN(C)Cc2ccc(-c3ccccc3)cc2)Oc2ccc(NS(=O)(=O)c3ccccc3)cc2CC1=O`, the cytotoxicity call is “active”.
With `COc1ncc(-c2ccc3c(Nc4cc(Oc5cc(F)cc(F)c5)cc(C(=O)O)c4)c(S(=O)(=O)NC4CC4)cnc3c2)c(OC)n1` the entry was “inactive”; with `CN[C@H]1CN(c2ccc3c(=O)c(C(=O)O)cn(-c4nccs4)c3n2)C[C@@H]1OC`, “inactive”; with `C[C@@H]1CCCCO[C@H](CN(C)S(=O)(=O)c2ccc(Cl)cc2)[C@@H](C)CN([C@@H](C)CO)C(=O)c2cc(NC(=O)CCC(F)(F)F)ccc2O1`, “inactive”.
With `CO[C@H]1O[C@H](CO)[C@@H](OC(=O)Nc2cccc(F)c2)[C@H](OC(=O)Nc2ccccc2-c2ccccc2)[C@H]1OC(=O)Nc1ccccc1-c1ccccc1` the entry was “active”; with `C[C@@H]1CN([C@H](C)CO)C(=O)c2cc(NC(=O)C3CCCCC3)ccc2O[C@@H](C)CCCCO[C@H]1CN(C)Cc1ccncc1`, “inactive”; with `Cc1ccc(S(=O)(=O)Nc2cccc3c2O[C@H](CN(C)C(=O)Nc2cccc4ccccc24)[C@H](C)CN([C@H](C)CO)C3=O)cc1`, “inactive”.
With `C[C@@H]1CCCCO[C@@H](CN(C)C(=O)Nc2ccc(F)cc2)[C@H](C)CN([C@@H](C)CO)C(=O)c2cc(NC(=O)Nc3ccccc3)ccc2O1` the entry was “inactive”; with `Nc1cnn([C@H]2O[C@@H](COC(=O)c3ccccc3)[C@@H](O)[C@@H]2O)c(=O)n1`, “inactive”.
On to `CN1C(=O)c2cc(NC(=O)Cc3cccs3)ccc2OC[C@@H]2O[C@@H](CC(=O)NCCCN3CCOCC3)CC[C@H]21`, for which the cytotoxicity call is “inactive”.
With `c1cc2c(cc1-c1nn[nH]n1)OCO2` the entry was “inactive”; with `C[C@@H]1CN([C@H](C)CO)C(=O)Cc2cc(NS(=O)(=O)c3ccccc3)ccc2O[C@H]1CN(C)S(=O)(=O)c1cn(C)cn1`, “active”; with `COc1ccc(NC(=O)N(C)C[C@@H]2Oc3ccc(NC(=O)CCCN(C)C)cc3C(=O)N([C@@H](C)CO)C[C@H]2C)cc1`, “inactive”.
With `C[C@@H]1CN([C@@H](C)CO)C(=O)c2cc(NC(=O)Nc3ccc(F)cc3)ccc2O[C@@H](C)CCCCO[C@H]1CN(C)C(=O)CCCN(C)C` the entry was “inactive”; with `NC(=O)C1CCN(C(=O)c2ccc(NC3=N[C@H]4CS(=O)(=O)C[C@@H]4S3)cc2)CC1`, “inactive”; with `C[C@@H]1CCCCO[C@@H](CN(C)Cc2ccc3c(c2)OCO3)[C@H](C)CN([C@H](C)CO)C(=O)c2cc(NS(=O)(=O)c3ccc(F)cc3)ccc2O1`, “inactive”.
With `CC(C)NC(=O)Nc1ccc2c(c1)C(=O)N([C@@H](C)CO)C[C@H](C)[C@@H](CN(C)Cc1ccc(C(F)(F)F)cc1)OCCCC[C@H](C)O2` the entry was “active”.
In the case of `C[C@@H]1CN([C@@H](C)CO)C(=O)CCCn2nncc2CO[C@H]1CN(C)S(=O)(=O)c1ccc(Cl)cc1`, the cytotoxicity call is “inactive”.
With `C[C@H]1CN([C@@H](C)CO)C(=O)c2cccc(NC(=O)c3nc4ccccc4s3)c2O[C@@H]1CN(C)C(=O)Nc1ccc(F)cc1` the entry was “inactive”.
With `C[C@@H]1CCCCO[C@H](CN(C)Cc2ccc(C(F)(F)F)cc2)[C@H](C)CN([C@@H](C)CO)C(=O)c2cc(NC(=O)CCC(F)(F)F)ccc2O1`, the cytotoxicity call was “active”.
With `C[C@@H]1CN([C@@H](C)CO)C(=O)Cc2cc(NC(=O)Cc3ccccc3)ccc2O[C@@H]1CN(C)Cc1ccc(Oc2ccccc2)cc1` the entry was “active”; with `C[C@@H]1CN([C@@H](C)CO)C(=O)c2cc(NC(=O)Nc3ccc(F)cc3)ccc2O[C@@H]1CN(C)S(C)(=O)=O`, “inactive”.
